Rows were chosen to be rich in hits. Some 4.5% of all compounds tested hit in one or more screens of this group.
DAX1 inh-1 = blocks DAX1 repression of SF-1 activated StAR promoter. HEK293T StAR-luciferase reporter, SF-1/DAX-1 repression relief. inhibition, % at 6.8 µM. 370,000 compounds, 1.1% hits;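 active = inhibition above the mean over all tested compounds plus 3 SD, cut at about 3.6% in these data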;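 note: 0% = DAX-1 cells with DMSO and 100% = cells lacking DAX-1 with DMSO; higher inhibition means more luminescence from relief of DAX-1 repression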
ssDAF12 agonist = activators of S. stercoralis DAF-12 nuclear receptor; activation, % at 6.8 µM; 370,000 compounds, 1% hits; HEK293 ssDAF-12/GRIP1 lit1-tk-luc reporter, luminescence; % of 3 µM dafachronic acid response; AID 652126;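 active = activation above the mean over all tested compounds plus 3 SD, cut at about 0.9% in these data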;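 note: 0% = DMSO-only wells and 100% = 3 µM delta7-dafachronic acid wells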
hcDAF12 agonist = activates DAF-12 receptor from parasite H. contortus; HEK293 hcDAF-12 lit1-tk-luc reporter, luminescence; 0% DMSO, 100% Δ7-dafachronic acid; activation, % at 6.8 µM; 370,000 compounds, 1.4% hits; AID 652067;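 active = activation above the mean of all tested compounds plus 3 SD, cut at about 5.5% in these data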;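 note: 100% = response to 3 µM Δ7-dafachronic acid high control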
DAX1 inh-2 = inhibitors of human orphan nuclear receptor DAX1 (NR0B1); 340,000 compounds, 0.99% hits; inhibition, % at 6.75 µM; AID 504766; P51843; HEK293 Gal4-DAX1 luciferase reporter, luminescence;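 active = inhibition above the mean over all tested compounds plus 3 SD, cut at about 4.2% in these data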;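 note: 0% = DAX1-transfected cells with DMSO and 100% = empty-vector control cells with DMSO; inhibition shows as a rise in luminescence from relieved DAX1 repression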
Target sequence (P51843 207-470 limits assumed): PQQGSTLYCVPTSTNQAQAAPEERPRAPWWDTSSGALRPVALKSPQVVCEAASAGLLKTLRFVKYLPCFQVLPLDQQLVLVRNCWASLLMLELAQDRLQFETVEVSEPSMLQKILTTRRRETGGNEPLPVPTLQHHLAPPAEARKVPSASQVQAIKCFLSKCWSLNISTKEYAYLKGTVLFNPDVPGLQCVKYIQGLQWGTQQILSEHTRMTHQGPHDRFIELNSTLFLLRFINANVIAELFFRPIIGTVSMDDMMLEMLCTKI
hgDAF12 agonist = activates the H. glycines DAF-12 receptor ligand-binding domain; HEK293 GAL4-hgDAF12 UAS-luciferase reporter, agonist luminescence; normalized to butyrate control; activation, % at 6.8 µM; 370,000 compounds, 1.8% hits; AID 687014;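 active = activation above a cutoff set at the mean of all screened compounds plus 3 SD, cut at about 10% in these data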;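 note: 0% = DMSO wells and 100% = sodium butyrate wells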
FXN GAA850 act = activators of GAA850 frataxin (FXN) promoter; 360,000 compounds, 0.56% hits; activation, % at 6 µM; AID 540364; HEK293 lucGAA850 FXN promoter luciferase reporter, 24 h; percent of 10 µM SAHA response;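 active = activation above the average of all compounds screened plus 3 SD, cutoff fixed separately per campaign, cut at about 7.5% in these data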;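 note: 0% = DMSO wells and 100% = 10 µM SAHA wells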
DAX1 conf = confirmation of human DAX1 (NR0B1) inhibitors. shares compounds with DAX1 inh-1. HEK293T StAR-promoter luciferase reporter, SF-1/DAX-1 repression. inhibition, % at 6.8 µM. 2,400 compounds, 87% hits. AID 652134;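 active = inhibition above the average of every tested compound plus 3 SD, cut at about 3.8% in these data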;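 note: 0% = DAX-1 cells with DMSO and 100% = no DAX-1 control cells with DMSO; active compounds raise luminescence by relieving repression of the StAR reporter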
SF1 AF2mut Luc = counter-screen for DAX1 inhibitors: nonselective inhibitors with SF-1 AF2 mutant; shares compounds with DAX1 inh-1; inhibition, % at 6.8 µM; 2,400 compounds, 78% hits; HEK293 StAR-luciferase, luminescence; AID 652136;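 active = inhibition above the mean of all tested compounds plus 3 SD, cut at about 3% in these data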;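 note: 0% = DAX-1 transfected cells with DMSO and 100% = cells without DAX-1 with DMSO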
LXR ag = counter-screen for hcDAF-12 agonists: agonists of human LXR-beta; activation, % at 6.8 µM; 3,400 tested, under 10 active; HEK293 Gal4-LXR tk-luc reporter, luminescence, 24 h; normalized: DMSO 0%, positive control 100%; shares compounds with hcDAF12 agonist;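 active = mean percent activation of the reporter above a cutoff set as the average over tested compounds plus their standard deviation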
Target sequence (P55055 whole entry, looked up, the tested form may be a part): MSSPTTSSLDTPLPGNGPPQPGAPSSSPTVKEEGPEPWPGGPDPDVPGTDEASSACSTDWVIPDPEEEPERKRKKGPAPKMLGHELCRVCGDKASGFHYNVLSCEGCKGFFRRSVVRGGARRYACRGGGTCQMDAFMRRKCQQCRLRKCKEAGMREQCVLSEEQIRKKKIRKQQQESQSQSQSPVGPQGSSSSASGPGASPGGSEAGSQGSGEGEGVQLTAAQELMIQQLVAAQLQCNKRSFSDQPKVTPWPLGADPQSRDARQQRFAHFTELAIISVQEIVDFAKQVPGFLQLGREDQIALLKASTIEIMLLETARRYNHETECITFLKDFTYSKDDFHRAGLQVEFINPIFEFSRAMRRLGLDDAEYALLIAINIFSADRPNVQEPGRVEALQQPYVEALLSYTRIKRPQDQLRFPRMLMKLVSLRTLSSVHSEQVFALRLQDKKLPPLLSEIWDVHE
hcDAF12 ag = confirmation of H. contortus DAF-12 agonists | AID 743032 | shares compounds with hcDAF12 agonist | 3,400 compounds, 61% hits | activation, % at 6.8 µM | HEK293 hcDAF-12 lit1-tk-luc reporter, luminescence; % of Δ7-dafachronic acid response;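 active = mean activation across triplicate tests above the threshold derived from the earlier primary screen, cut at about 5.5% in these data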;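 note: 0% = DMSO only wells and 100% = 3 µM Δ7-dafachronic acid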
The depositor's hits bear a star; nt = not tested or not shown.

SMILES	DAX1 inh-1	ssDAF12 agonist	hcDAF12 agonist	DAX1 inh-2	hgDAF12 agonist	FXN GAA850 act	DAX1 conf	SF1 AF2mut Luc	LXR ag	hcDAF12 ag
Cc1ccc(Cn2cc(CN3[C@@H](Cc4ccccc4)COc4cc(Br)ccc4S3(=O)=O)nn2)cc1	0.4	-0.2	-2.3	nt	-4.2	nt	nt	nt	nt	nt
COc1ccc(C2=Nc3ccccc3N(C(=O)Cc3cc(OC)cc(OC)c3)C2C(=O)NC(C)C)cc1 (configuration not stated)	6.0*	0.9*	6.7*	nt	12.0*	nt	9.8*	6.4*	1.3	5.7*
CCC1CSC(=Nc2ccc(C)cc2)N1C(=O)CN1C(=O)NC2(CCCC2)C1=O (configuration not stated)	10.4*	-0.2	8.4*	0.2	12.7*	3.8	9.1*	2.8	1.2	6.3*
C#CCNC(=O)C[C@@H]1C[C@@](CCC(=O)OCC)(C(=O)OCC)C2=CCCCN2C1=O	-0.7	0.1	0.4	nt	-3.9	nt	nt	nt	nt	nt
C/C(=N\Nc1ccc(C(=O)O)cc1)c1ccc(Br)cc1	5.1*	0.8	11.6*	-3.0	19.2*	2.5	16.3*	5.3*	1.9	13.7*
O=C(/C=C/Nc1ccc(F)cc1Br)c1ccccc1	2.9	0.4	5.1	-2.7	4.0	-5.2	nt	nt	nt	nt
COc1ccc(NC(=O)c2cc3ccccn3n2)cc1	7.9*	-0.1	9.2*	0.7	8.8	0.3	14.6*	5.8*	1.3	5.8*
COc1c(O)cc2oc(-c3ccc(O)cc3)cc(=O)c2c1O	5.2*	0.5	9.6*	0.4	11.1*	4.6	10.5*	1.9	1.6	6.8*
N#CCC[C@@H]1CC[C@]2(CCCN(C(=O)c3ccco3)C2)O1	-0.9	-1.2	-0.7	nt	3.0	nt	nt	nt	nt	nt
O=C(COc1ccccc1)Nc1nc2cc3c(cc2s1)OCCO3	2.0	0.1	4.1	1.3	2.4	4.2	nt	nt	nt	nt
Cc1ccc(Cn2ccc(NC(=O)c3cc(C)on3)n2)cc1	1.0	-0.6	-0.4	0.0	4.7	5.2	nt	nt	nt	nt
CCCn1c(SCc2nc3ccccc3s2)n[nH]c1=O	4.8*	1.5*	12.0*	2.0	11.2*	2.6	8.4*	5.0*	1.1	10.8*
O=C(NCCSc1ccccc1)c1ccc(Br)cc1	4.7*	-0.2	7.4*	0.8	13.1*	4.7	15.4*	7.7*	1.7	5.9*
Cc1c(Cl)c([N+](=O)[O-])nn1CC(=O)N1CCCC1	-0.1	-0.5	-0.6	0.7	-1.5	0.5	nt	nt	nt	nt
COc1ccccc1C(=O)NC(=S)N1CCCc2ccccc21	-0.8	-1.4	2.2	1.5	-2.2	-3.1	nt	nt	nt	nt
Oc1ccc(/C=N/Nc2ncc(Cl)cc2Cl)cc1	0.5	-1.3	-0.8	-0.9	2.9	5.0	nt	nt	nt	nt
CC1(O)C(c2ccccc2)=Nc2ccccc21 (configuration not stated)	5.3*	0.0	9.9*	4.5*	11.2*	2.9	12.7*	7.6*	1.3	6.5*
O=C(Nc1ccccc1)Nc1ccc(C(=O)N2CCCC2)cc1	4.9*	0.4	8.8*	-0.9	17.2*	3.5	13.5*	7.5*	1.4	6.9*
CCc1ccc(NC(=O)c2noc3c2CCC3)cc1	5.7*	1.4*	9.3*	-1.6	12.1*	3.1	21.2*	7.9*	1.9	14.3*
Clc1cnc(N/N=C/c2ccco2)c(Cl)c1	4.8*	0.3	7.9*	1.0	11.1*	4.9	14.5*	8.8*	1.3	8.0*
COC(=O)C1=C(C)N(C)C(=NCc2cc(OC)c(OC)c(OC)c2)NC1c1cccc(C(F)(F)F)c1 (configuration not stated)	1.2	-0.7	-0.3	nt	0.6	nt	nt	nt	nt	nt
COc1cccc(NC(=O)Nc2nccc(C)n2)c1	5.0*	-0.2	8.1*	-1.7	13.1*	1.8	12.6*	5.3*	1.4	3.6
CC(C)(C)N(NC(=O)Nc1cccc(F)c1)C(=O)c1ccccc1Cl	0.4	-0.8	-0.4	nt	0.3	nt	nt	nt	nt	nt
O=C(NC1CCCCCC1)C(=S)NCCc1ccccc1	0.2	-0.4	0.6	0.0	-1.4	1.6	nt	nt	nt	nt
CN(Cc1cn(Cc2ccccc2)nn1)S(=O)(=O)c1ccc(F)cc1Br	0.4	-1.4	4.1	nt	2.8	nt	nt	nt	nt	nt
SMILES	DAX1 inh-1	ssDAF12 agonist	hcDAF12 agonist	DAX1 inh-2	hgDAF12 agonist	FXN GAA850 act	DAX1 conf	SF1 AF2mut Luc	LXR ag	hcDAF12 ag
O=C(Nc1ccc([N+](=O)[O-])cc1)C(=O)Nc1cccc(C(=O)O)c1	5.4*	2.7*	11.4*	-7.0	13.2*	-0.1	11.9*	8.5*	1.9	25.4*
Cc1ccnc(NC(=O)c2sc3ccccc3c2Cl)c1	8.0*	0.4	8.7*	0.6	16.2*	3.8	6.9*	2.1	1.2	10.0*
Cc1nc(NC(=O)CSC2=NCCS2)sc1C(=O)N(C)C	12.5*	-0.8	1.7	0.1	3.4	2.5	11.0*	4.5*	nt	nt
N/C(=N\OC(=O)/C=C/c1ccccc1Cl)c1ccccn1	6.2*	0.2	7.0*	-2.7	8.0	0.5	17.7*	6.1*	1.7	8.5*
Clc1ccc(OCc2nc(-c3ccccn3)no2)c(Br)c1	6.7*	0.4	6.8*	-1.2	6.4	-2.5	18.1*	8.1*	1.5	10.2*
COc1ccc(N=Nc2cc(C)ccc2O)cc1	5.0*	0.2	7.1*	1.2	25.1*	6.3	15.5*	6.2*	2.1	7.3*
Cc1ccc(C(=O)/C=C/Nc2ccccc2C(N)=O)cc1	4.7*	1.8*	7.0*	-2.1	11.6*	3.2	12.4*	7.0*	1.9	7.0*
COC(=O)c1ccc(S(=O)(=O)N2CCC(NC(=O)Cc3cccc(C)c3)CC2)cc1	-0.4	-1.0	-1.6	nt	1.8	nt	nt	nt	nt	nt
CC(C)(C)NC(=O)C(c1cc2ccccc2o1)n1c(=O)c(-c2ccco2)nc2ccccc21 (configuration not stated)	2.8	0.1	5.0	nt	8.3	nt	nt	nt	nt	nt
Cc1ccnc(NC(=O)/C=C/c2ccccc2Cl)c1	5.3*	1.4*	8.9*	-2.5	13.2*	1.7	8.6*	4.7*	2.1	9.3*

Screening results as filed in PubChem BioAssay.
